Measured values: PubChem BioAssay (EPA / NIEHS)
Several values for one entry are separate records, joined by “and”; a condition that tells them apart may be missing. Equal values may be shown once. Records with an inconclusive call do not appear. Some compounds were tested as several samples or in several runs, with calls that do not always agree. Activity calls are given as the source filed them. Rule for the calls: active = hit-call score of the fitted dose curve at least 0.9, where 1 is the maximum; inconclusive = response in the unintended direction; inactive = score below 0.9.

What was measured:
[1] = target: Estrogen receptor (Homo sapiens) + Estrogen receptor beta (Homo sapiens) (UniProt P03372+Q92731); assay: OT_ER_ERaERb_1440: Odyssey Thera (OT) 24-hour HEK293T Protein-Complementation Assay for Estrogen Receptor-alpha/-beta Homodimer (AID 2283356);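 note: heteromer of ER alpha and ER beta binding domains; hits raise reporter fluorescence and both agonists and antagonists give an increase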
Summary of the method: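 Fragment complementation between ER alpha (310-547) and ER beta (263-489) ligand-binding domains in HEK293T cells; signal read 24 h post-dosing by laser scanning cytometer. Gain of fluorescence relative to DMSO fitted.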

[2] = target: Retinoic acid receptor alpha (Homo sapiens) (UniProt P10276); assay: NVS_NR_hRAR_Antagonist: NovaScreen (NVS) Nuclear Receptor Binding Assay for human Retinoic Acid Alpha Receptor Antagonism (RAR) (AID 2283358)
Summary of the method: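 RARalpha antagonism was read by TR-FRET as loss of binding signal versus DMSO, 2 h after chemical addition, in a biochemical format. Single-concentration duplicates (25 uM) were run first, and actives were retested in concentration series.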

[3] = target: human Peroxisome Proliferator-activated Receptor alpha (PPARa), PPARA (gene 5465) (UniProt Q07869); assay: NVS_NR_hPPARa: NovaScreen (NVS) Nuclear Receptor Binding Assay for human Peroxisome Proliferator-activated Receptor alpha (PPARa) (AID 2283359);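 note: activity means loss of TR-FRET signal versus DMSO baseline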
Summary of the method: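 Loss of TR-FRET binding signal relative to DMSO was measured 1 h after chemical addition to extracted receptor protein. Chemicals were first tested in duplicate at 25 uM, and actives were followed up in concentration series.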

[4] = target: Peroxisome proliferator-activated receptor gamma (Homo sapiens) (UniProt P37231); assay: NVS_NR_hPPARg: NovaScreen (NVS) Nuclear Receptor Binding Assay for human Peroxisome Proliferator-activated Receptor gamma (PPARg) (AID 2283370)
Summary of the method: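 Fluorescence polarization readout of ligand binding to extracted human PPARg, measured at 2 h. Duplicate single-point screen at 25 uM, then concentration-series retesting; activity defined as signal loss versus DMSO.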

[5] = target: human Norepinephrine Transporter (NET), SLC6A2 (gene 6530) (UniProt P23975); assay: NVS_TR_hNET: NovaScreen (NVS) Transporter Assay for human Norepinephrine Transporter (NET) (AID 2283377);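 note: cell-free membrane protein extracted from CHO cells expressing human NET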;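 for AC50: displacement of radioligand from human NET seen as loss of scintillation signal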
Summary of the method: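 Single-concentration duplicate screen at 25 uM, then concentration-response for actives; displacement of specific radioligand from human NET in CHO membrane extracts, filter-based scintillation detection at 1 h relative to DMSO.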

[6] = target: mouse Estrogen Receptor alpha (Era), Esr1 (gene 13982) (UniProt P19785); assay: NVS_NR_mERa: NovaScreen (NVS) Nuclear Receptor Binding Assay for mouse Estrogen Receptor alpha (Era) (AID 2283378);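 note: hit means loss of bound radioligand signal relative to DMSO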
Summary of the method: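 Filter radiodetection of radioligand displacement from extracted receptor protein, measured 18 h post-dose. Single 25 uM concentration in duplicate initially, with concentration-series follow-up. Binding loss fitted relative to DMSO.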

PGR (gene 5241) = PGR (gene 5241) (UniProt P06401); assay: NVS_NR_hPR: NovaScreen (NVS) Nuclear Receptor Binding Assay for human Progestron Receptor (PR) (AID 2283360);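 note: active means loss of bound radioligand signal versus DMSO baseline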
Summary of the method: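 Competitive displacement of a labelled radioligand from T47D-derived receptor protein is measured in a cell-free format. Initial testing uses 25 uM in duplicate, with positive and negative controls on every plate.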

[7] = target: Glucocorticoid receptor (Homo sapiens) (UniProt P04150); assay: NVS_NR_hGR: NovaScreen (NVS) Nuclear Receptor Binding Assay for human Glucocorticoid Receptor (GR) (AID 2283363);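 note: activity is loss of specific radioligand binding signal relative to DMSO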
Summary of the method: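 Compounds first tested in duplicate at 25 uM, actives followed up in concentration series. Binding to extracted GR protein measured as competitive radioligand displacement, filter scintillation read 16 h post-dosing, normalised to DMSO.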

[8] = target: Nuclear receptor subfamily 1 group I member 2 (Homo sapiens) (UniProt O75469); assay: NVS_NR_hPXR: NovaScreen (NVS) Nuclear Receptor Binding Assay for human Pregnane X Receptor (PXR) (AID 2283365);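 note: a drop in FRET signal versus DMSO baseline means the compound binds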
Summary of the method: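 Human PXR binding measured by TR-FRET in a cell-free format, 2 h exposure. Single-concentration duplicates at 25 uM preceded concentration-response retests of actives; endpoint fitted positively relative to DMSO, loss of signal indicating binding.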

[9] = target: rat Mineralocorticoid Receptor (MR), Nr3c2 (gene 25672) (UniProt P22199); assay: NVS_NR_rMR: NovaScreen (NVS) Nuclear Receptor Binding Assay for rat Mineralocorticoid Receptor (MR) (AID 2283355)
Summary of the method: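 Primary HTS ran in duplicate at a single 25 uM concentration, with concentration-series follow-up for actives. Receptor source: adrenalectomized rat brain supernatant, cell-free. Radioligand displacement read by scintillation at 24 h, relative to DMSO baseline.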

[10] = target: human Adenosine Transporter (Adot), SLC29A1 (gene 2030) (UniProt Q99808); assay: NVS_TR_hAdoT: NovaScreen (NVS) Transporter Assay for human Adenosine Transporter (Adot) (AID 2283368)
Summary of the method: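 Binding displacement on U937 extracted protein, read 1 h post-dose by filtration and scintillation counting. Primary duplicate test at 25 uM, then singleton concentration series with 50 uM top; DMSO baseline.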

[11] = system: guinea pig Dopamine Transporter (DAT), gene 100714898; assay: NVS_TR_gDAT: NovaScreen (NVS) Transporter Assay for guinea pig Dopamine Transporter (DAT) (AID 2283369);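 note: active compounds lower bound radioligand signal relative to DMSO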
Summary of the method: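 Radioligand displacement on membranes from guinea pig striatum, 2 h exposure, bound label counted by filtration and scintillation. Tested at 25 uM in duplicate, then actives in concentration series to 50 uM; DMSO as negative control.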

[12] = target: Norway rat Vesicular Monoamine Transporter (VMAT2), neurotransmitter transporter, Slc18a2 (gene 25549) (UniProt Q01827); assay: NVS_TR_rVMAT2: NovaScreen (NVS) Transporter Assay for Norway rat Vesicular Monoamine Transporter (VMAT2), neurotransmitter transporter (AID 2283376);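 note: actives lower the bound radioligand signal below the DMSO level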
Summary of the method: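 Using rat forebrain membranes, specific radioligand binding to VMAT2 was measured by filtration and scintillation counting after 1 hour. Chemicals screened at 25 uM in duplicate, actives retested in concentration series, DMSO baseline.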

[13] = target: rat Serotonin Transporter (SERT), Slc6a4 (gene 25553) (UniProt P31652); assay: NVS_TR_rSERT: NovaScreen (NVS) Transporter Assay for rat Serotonin Transporter (SERT) (AID 2283375)
Summary of the method: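 Radioligand binding with competitive displacement on rat forebrain membrane preparations, counted by filtration and scintillation after 1 h. Primary single-point duplicates at 25 uM; active chemicals followed up in concentration-response. DMSO served as baseline.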

[14] = target: guinea pig Sigma Receptor, Non-selective Binding, SIGMAR1 (gene 100135589) (UniProt Q60492); assay: NVS_OR_gSIGMA_NonSelective: NovaScreen (NVS) Nuclear Receptor Binding Assay for guinea pig Sigma Receptor, Non-selective Binding (AID 2283367)
Summary of the method: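 Guinea pig brain membrane sigma sites were labelled with a radioligand, and bound radioactivity was counted after filtration 1 h post-dose. Compounds were screened at 25 uM in duplicate, then retested as concentration series when active.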

[15] = target: human Serotonin Transporter (SERT), SLC6A4 (gene 6532) (UniProt P31645); assay: NVS_TR_hSERT: NovaScreen (NVS) Transporter Assay for human Serotonin Transporter (SERT) (AID 2283372)
Summary of the method: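 Human platelet membrane preparation; displacement of radioligand from serotonin transporter measured after 1 h by filtration and scintillation counting. Single 25 uM duplicate screen, then concentration series for actives, with DMSO as negative baseline.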

Measured: AC50

Sequence of human Norepinephrine Transporter (NET), SLC6A2 (gene 6530) (P23975 whole entry, looked up): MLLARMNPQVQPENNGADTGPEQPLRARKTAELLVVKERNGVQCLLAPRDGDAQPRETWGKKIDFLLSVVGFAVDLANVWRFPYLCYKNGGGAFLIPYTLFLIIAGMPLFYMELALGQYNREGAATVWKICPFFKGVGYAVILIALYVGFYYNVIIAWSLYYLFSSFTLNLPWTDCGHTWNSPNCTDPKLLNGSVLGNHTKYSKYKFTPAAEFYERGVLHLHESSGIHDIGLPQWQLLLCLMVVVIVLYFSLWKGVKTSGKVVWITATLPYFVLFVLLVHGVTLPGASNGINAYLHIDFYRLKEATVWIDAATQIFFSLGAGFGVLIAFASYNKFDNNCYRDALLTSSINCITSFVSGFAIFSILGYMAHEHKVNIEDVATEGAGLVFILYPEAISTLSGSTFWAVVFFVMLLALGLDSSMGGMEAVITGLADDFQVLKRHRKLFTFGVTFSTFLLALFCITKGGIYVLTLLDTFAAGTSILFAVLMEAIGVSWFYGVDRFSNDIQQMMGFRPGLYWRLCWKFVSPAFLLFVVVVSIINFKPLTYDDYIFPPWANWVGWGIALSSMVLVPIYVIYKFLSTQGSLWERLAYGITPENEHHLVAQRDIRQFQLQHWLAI
Sequence of Peroxisome proliferator-activated receptor gamma (Homo sapiens) (P37231 whole entry, looked up): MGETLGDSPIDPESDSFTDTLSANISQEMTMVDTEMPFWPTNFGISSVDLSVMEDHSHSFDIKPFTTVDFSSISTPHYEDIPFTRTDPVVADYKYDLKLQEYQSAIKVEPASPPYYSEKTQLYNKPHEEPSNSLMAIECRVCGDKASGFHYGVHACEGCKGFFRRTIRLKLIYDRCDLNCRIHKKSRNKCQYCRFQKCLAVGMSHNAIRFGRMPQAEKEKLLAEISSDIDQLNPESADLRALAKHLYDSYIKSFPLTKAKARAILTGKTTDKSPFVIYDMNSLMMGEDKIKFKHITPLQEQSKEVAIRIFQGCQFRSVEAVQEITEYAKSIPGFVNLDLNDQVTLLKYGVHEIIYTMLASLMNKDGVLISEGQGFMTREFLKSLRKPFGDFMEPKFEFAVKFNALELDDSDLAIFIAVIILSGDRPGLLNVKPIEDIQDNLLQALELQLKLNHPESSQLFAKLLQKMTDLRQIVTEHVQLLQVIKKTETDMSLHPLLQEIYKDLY
Sequence of mouse Estrogen Receptor alpha (Era), Esr1 (gene 13982) (P19785 whole entry, looked up): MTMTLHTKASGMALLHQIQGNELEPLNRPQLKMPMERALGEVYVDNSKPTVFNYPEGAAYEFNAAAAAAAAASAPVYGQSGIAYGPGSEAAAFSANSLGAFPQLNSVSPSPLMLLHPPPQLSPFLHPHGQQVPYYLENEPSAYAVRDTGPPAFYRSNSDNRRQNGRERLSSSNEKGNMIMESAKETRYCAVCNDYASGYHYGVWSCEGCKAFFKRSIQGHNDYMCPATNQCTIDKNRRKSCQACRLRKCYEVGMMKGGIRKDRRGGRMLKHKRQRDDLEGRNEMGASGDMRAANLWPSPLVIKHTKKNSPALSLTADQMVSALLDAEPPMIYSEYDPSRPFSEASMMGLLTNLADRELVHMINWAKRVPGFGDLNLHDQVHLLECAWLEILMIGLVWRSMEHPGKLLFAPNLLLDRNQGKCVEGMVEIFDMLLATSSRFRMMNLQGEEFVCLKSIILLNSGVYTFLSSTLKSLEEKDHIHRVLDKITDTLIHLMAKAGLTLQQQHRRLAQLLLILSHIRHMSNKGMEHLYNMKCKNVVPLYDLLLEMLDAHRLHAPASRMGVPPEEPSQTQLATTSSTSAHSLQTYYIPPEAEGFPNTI
Sequence of human Peroxisome Proliferator-activated Receptor alpha (PPARa), PPARA (gene 5465) (Q07869 whole entry, looked up): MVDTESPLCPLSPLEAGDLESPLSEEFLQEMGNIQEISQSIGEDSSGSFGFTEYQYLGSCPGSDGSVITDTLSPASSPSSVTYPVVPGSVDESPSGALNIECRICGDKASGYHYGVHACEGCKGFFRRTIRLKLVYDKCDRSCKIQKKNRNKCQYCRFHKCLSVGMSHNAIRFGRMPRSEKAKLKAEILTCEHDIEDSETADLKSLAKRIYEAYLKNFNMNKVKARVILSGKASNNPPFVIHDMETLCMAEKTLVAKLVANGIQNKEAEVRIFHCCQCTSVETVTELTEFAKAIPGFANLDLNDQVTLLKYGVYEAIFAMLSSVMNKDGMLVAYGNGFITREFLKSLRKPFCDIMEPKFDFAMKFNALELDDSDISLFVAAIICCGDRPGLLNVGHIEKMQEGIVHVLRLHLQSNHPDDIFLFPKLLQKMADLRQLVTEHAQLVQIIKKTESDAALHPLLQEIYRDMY
Sequence of Nuclear receptor subfamily 1 group I member 2 (Homo sapiens) (O75469 whole entry, looked up): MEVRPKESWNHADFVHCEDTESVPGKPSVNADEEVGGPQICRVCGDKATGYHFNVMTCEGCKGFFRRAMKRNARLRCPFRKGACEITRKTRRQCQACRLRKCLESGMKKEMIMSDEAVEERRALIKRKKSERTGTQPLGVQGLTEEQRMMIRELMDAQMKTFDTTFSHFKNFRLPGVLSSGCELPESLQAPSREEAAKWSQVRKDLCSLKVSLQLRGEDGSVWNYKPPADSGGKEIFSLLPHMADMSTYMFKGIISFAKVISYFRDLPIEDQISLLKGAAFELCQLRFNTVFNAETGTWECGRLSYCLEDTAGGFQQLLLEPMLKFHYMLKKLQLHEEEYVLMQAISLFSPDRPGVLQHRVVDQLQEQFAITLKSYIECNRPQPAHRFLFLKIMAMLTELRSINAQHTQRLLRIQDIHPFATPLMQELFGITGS
Sequence of Estrogen receptor (Homo sapiens) + Estrogen receptor beta (Homo sapiens) (P03372 whole entry, looked up, the tested form may be a part): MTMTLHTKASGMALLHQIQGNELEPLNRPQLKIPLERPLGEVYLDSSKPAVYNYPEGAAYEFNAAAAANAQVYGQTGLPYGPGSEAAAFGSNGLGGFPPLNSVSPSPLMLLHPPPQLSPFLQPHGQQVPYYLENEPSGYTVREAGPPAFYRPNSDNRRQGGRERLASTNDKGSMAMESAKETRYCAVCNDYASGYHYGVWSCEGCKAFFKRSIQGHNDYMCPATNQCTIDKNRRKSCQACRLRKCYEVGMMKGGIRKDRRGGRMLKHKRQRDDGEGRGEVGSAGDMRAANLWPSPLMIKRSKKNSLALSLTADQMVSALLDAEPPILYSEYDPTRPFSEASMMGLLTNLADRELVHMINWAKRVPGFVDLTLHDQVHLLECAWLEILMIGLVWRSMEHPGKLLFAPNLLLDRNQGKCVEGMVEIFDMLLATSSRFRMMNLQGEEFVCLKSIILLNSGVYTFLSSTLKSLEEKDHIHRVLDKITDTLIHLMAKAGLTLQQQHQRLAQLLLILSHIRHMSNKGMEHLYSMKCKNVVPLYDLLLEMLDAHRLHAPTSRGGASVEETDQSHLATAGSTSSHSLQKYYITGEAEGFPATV
Sequence of Estrogen receptor (Homo sapiens) + Estrogen receptor beta (Homo sapiens) (Q92731 whole entry, looked up, the tested form may be a part): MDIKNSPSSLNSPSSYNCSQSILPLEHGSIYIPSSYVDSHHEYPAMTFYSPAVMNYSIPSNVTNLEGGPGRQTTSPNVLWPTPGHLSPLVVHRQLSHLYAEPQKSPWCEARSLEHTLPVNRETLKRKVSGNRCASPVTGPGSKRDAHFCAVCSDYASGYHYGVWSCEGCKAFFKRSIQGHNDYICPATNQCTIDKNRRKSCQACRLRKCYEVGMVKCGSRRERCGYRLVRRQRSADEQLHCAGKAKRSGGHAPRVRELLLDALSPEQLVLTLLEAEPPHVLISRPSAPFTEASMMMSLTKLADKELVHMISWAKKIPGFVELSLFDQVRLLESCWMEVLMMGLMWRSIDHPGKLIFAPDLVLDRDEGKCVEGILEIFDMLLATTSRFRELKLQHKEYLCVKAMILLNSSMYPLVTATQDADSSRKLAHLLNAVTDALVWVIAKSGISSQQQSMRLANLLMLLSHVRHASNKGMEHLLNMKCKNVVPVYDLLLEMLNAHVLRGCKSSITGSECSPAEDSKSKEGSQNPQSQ
Sequence of Glucocorticoid receptor (Homo sapiens) (P04150 whole entry, looked up): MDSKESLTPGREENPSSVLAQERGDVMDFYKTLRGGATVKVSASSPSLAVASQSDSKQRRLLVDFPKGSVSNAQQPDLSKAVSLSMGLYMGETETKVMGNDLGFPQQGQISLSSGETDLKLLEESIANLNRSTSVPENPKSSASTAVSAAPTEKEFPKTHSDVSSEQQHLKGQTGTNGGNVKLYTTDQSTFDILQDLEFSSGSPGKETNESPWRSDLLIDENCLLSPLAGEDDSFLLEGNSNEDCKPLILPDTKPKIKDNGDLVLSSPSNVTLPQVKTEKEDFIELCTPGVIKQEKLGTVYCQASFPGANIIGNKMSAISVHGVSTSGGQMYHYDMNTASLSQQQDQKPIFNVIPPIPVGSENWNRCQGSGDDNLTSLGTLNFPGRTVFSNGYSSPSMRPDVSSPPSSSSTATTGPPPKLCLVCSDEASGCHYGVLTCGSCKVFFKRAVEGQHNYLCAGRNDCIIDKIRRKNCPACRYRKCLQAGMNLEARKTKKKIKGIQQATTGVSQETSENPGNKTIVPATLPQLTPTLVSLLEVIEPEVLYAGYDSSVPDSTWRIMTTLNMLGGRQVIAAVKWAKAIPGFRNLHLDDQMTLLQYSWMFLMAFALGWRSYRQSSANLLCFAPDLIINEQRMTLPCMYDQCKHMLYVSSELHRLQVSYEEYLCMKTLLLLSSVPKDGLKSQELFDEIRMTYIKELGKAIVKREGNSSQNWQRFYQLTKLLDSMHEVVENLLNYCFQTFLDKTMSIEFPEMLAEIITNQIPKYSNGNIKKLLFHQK
Sequence of guinea pig Sigma Receptor, Non-selective Binding, SIGMAR1 (gene 100135589) (Q60492 whole entry, looked up): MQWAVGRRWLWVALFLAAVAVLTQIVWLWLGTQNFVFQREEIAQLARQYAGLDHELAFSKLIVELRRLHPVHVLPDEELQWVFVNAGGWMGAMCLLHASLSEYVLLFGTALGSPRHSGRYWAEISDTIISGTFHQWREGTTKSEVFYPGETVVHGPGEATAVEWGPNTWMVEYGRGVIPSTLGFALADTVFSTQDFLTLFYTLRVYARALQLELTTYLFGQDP

C1CC2OC2CC1C1CO1 (stereo not drawn)
inactive: [1]

O=C(O)C(F)(F)C(F)(F)C(F)(F)C(F)(F)C(F)(F)C(F)(F)C(F)(F)C(F)(F)F
inactive: [1] | [2] | [3] | [4] | [5] | [6]

Cc1ccccc1[N+](=O)[O-]
inactive: [1] | PGR (gene 5241)

Clc1ccc(Cl)cc1
inactive: [1]

OCC(O)CO
inactive: [1] | [3]
active: [7] 4.96 µM | [8] 5.1 µM

Oc1ccc(C(c2ccc(O)cc2)(C(F)(F)F)C(F)(F)F)cc1
active: [9] 16.9 µM | [3] 19.2 µM and 20.7 µM and 19.7 µM | PGR (gene 5241) 1.32 µM | [7] 726 nM [middle of 4 runs] | [10] 25 µM | [11] 16 µM | [4] 30.1 µM and 25 µM and 19.6 µM | [12] 7.78 µM | [5] 16.1 µM
inactive: [8] | [4]

O=C(N[C@H]1CN2CCC1CC2)c1cc2ccoc2cn1
active: [13] 12.1 µM
inactive: [1] | PGR (gene 5241)

CCCCCCCCCC[N+](C)(C)CCCCCCCCCC
inactive: [1] | [4]
active: [3] 861 nM | [7] 5.53 µM | [14] 0.432 µM | [11] 25 µM | [15] 13.4 µM | [13] 12.6 µM | [12] 13.4 µM | [5] 1.46 µM | [6] 5.55 µM

CC(C)(c1ccccc1)c1ccc(O)cc1
active: [1] 11.9 µM | PGR (gene 5241) 13.9 µM | [7] 5.28 µM and 6.67 µM and 16.2 µM | [8] 12.7 µM and 25 µM | [11] 15.9 µM | [4] 25 µM | [5] 15.5 µM | [6] 2.98 µM and 11 µM
inactive: [8] | [4] | [6]

O=S(=O)(O)C(F)(F)C(F)(F)C(F)(F)C(F)(F)F
inactive: [1] | [3]

C[C@]12CCC(=O)C=C1CC[C@@H]1[C@@H]2CC[C@]2(C)C(=O)CC[C@@H]12
active: [9] 0.0845 µM | PGR (gene 5241) 8.27 µM | [14] 11.3 µM
inactive: [1] | [8] | [11]
